In PubChem BioAssay (NCATS):
Records with an inconclusive call do not appear. Active and inactive are the calls of the source. Unless noted, the call rests on the fitted dose curve; in most records, active means well fitted curve in the direction sought with a large enough effect; inconclusive means small, poorly fitted or top-dose-only effect, or another doubt; inactive means no such curve, though single readings can be large; an effect the other way counts as inactive or inconclusive.

What was measured:
[1] = Cell Viability - BJ (AID 421; calls by dose curve;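 further: potency means the concentration at half of the fitted maximal effect; cells exposed to compound for 40 hours at 37 °C before readout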); settings: BJ fibroblast viability, qHTS
Procedure, shortened: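 Normal human BJ foreskin fibroblasts, 1500/well in complete medium, treated 40 hr at 37 °C. Cellular ATP by CellTiter-Glo luminescence; normalized to DMSO and 100 uM tamoxifen, AC50 from Hill fit.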

[2] = Cell Viability - Jurkat (AID 426;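 active means dose-dependent loss of cell ATP signal giving a full or clear fitted curve, ranked by lower potency value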; further: potency means the concentration at half of the fitted maximal effect); settings: qHTS
Procedure, shortened: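 Cytotoxicity was scored as loss of cellular ATP, measured by luciferase-based luminescence, in Jurkat clone E6-1 cells after 40 h compound treatment; tamoxifen and doxorubicin served as positive controls.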

[3] = Cell Viability - Hek293 (AID 427;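 active means compounds whose dose-response curve shows a full or clear partial loss of cell viability, called from curve shape rather than a numeric limit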;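 further: potency means the concentration at half of the fitted maximal effect; cells exposed to compound for 40 hours at 37 °C before reading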); settings: qHTS
Procedure, shortened: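 HEK293 cells in complete medium were exposed to compound for 40 hr at 37 °C, then cellular ATP was read by CellTiter-Glo luminescence. Data were normalized to DMSO (basal) and 100 uM tamoxifen (100% inhibition), and AC50 came from Hill fits.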

[4] = Cell Viability - HepG2 (AID 433; calls by dose curve;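 further: potency means the concentration at half of the fitted maximal effect; potency for ATP loss meaning cytotoxicity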); settings: qHTS
Procedure, shortened: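 Read-out is luciferase-based quantitation of cellular ATP as a measure of viable HepG2 cells after 40 h treatment at 37 °C. Signal decrease is scaled between DMSO-only and 100 uM tamoxifen controls, with AC50 fitted by the Hill equation.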

[5] = Cell Viability - MRC5 (AID 434; calls by dose curve;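 further: potency means the concentration at half of the fitted maximal effect; potency reflects cytotoxicity seen as loss of intracellular ATP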); settings: MRC5 lung fibroblast viability, qHTS
Procedure, shortened: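 ATP luminescence read-out (CellTiter-Glo, 20 min RT) after 40 hr, 37 °C compound exposure of 1500 MRC5 cells/well. Data normalized to DMSO (basal) and 100 uM tamoxifen (100% inhibition); AC50 from standard Hill equation.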

[6] = Cell Viability - SK-N-SH (AID 435; calls by dose curve;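 further: potency means the concentration at half of the fitted maximal effect; compound exposure lasted 40 h at 37 °C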); settings: SK-N-SH neuroblastoma cell viability qHTS
Procedure, shortened: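 Luminescent ATP signal served as the viability read-out after 40 hours of compound treatment of human neuroblastoma SK-N-SH cells. Concentration-response data, scaled between DMSO and 100 uM tamoxifen, gave AC50 values by standard Hill modeling.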

[7] = Cell Viability - N2a (AID 540); settings: N2a mouse neuroblastoma cell viability; at 92.2 µM (top of the series);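 further: plate controls were DMSO alone for no effect and tamoxifen control for full effect; nearly all actives have a fitted effect of over 45% in size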
Procedure, shortened: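 In this qHTS cytotoxicity screen, ATP-dependent luciferase luminescence reports viable N2a cells after a 40 hr compound exposure in complete culture medium. Potencies are AC50 values from standard Hill equation fits.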

[8] = Cell Viability - NIH 3T3 (AID 541); settings: NIH 3T3 cell viability, qHTS; activity change, negative = cytotoxicity: at 92.2 µM (top of the series);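 further: plate controls were DMSO alone for no effect and tamoxifen positive control for full effect; nearly all actives have a fitted effect of over 25% in size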
Procedure, shortened: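 In this cytotoxicity screen, acute toxicity is scored as an ATP drop measured by CellTiter-Glo in NIH 3T3 fibroblasts following a 40 hr, 37 °C incubation with compound.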

[9] = Cell Viability - HUV-EC-C (AID 542); further: on the % scale 0 is the no-effect control and ±100 the full control effect; nearly all actives have a fitted effect of over 35% in size
Procedure, shortened: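 Concentration-dependent ATP loss in HUV-EC-C cells is the measure. Exposure lasts 40 hr at 37 °C; luminescence follows CellTiter-Glo addition, and Hill fits give AC50.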

[10] = Cell Viability - H-4-II-E (AID 543); further: on the % scale 0 is the no-effect control and ±100 the full control effect; nearly all actives have a fitted effect of over 35% in size
Procedure, shortened: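 AC50 from Hill-modelled qHTS concentration-response curves. H-4-II-E rat hepatoma cells in complete medium, 40 hr exposure at 37 °C, viability by CellTiter-Glo ATP luminescence.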

[11] = Cell Viability - Renal Proximal Tubule (AID 545); settings: renal proximal tubule cells viability; at 91.7 µM (top of the series), primary cells of rat origin unless noted; further: nearly all actives have a fitted effect of over 40% in size
Procedure, shortened: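 Luminescent ATP signal (CellTiter-Glo) served as the viability read-out after 40 hr compound exposure of freshly isolated rat proximal tubule cells at 37 °C. Concentration-dependent ATP loss was fitted with the Hill equation to give AC50.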

[12] = Cell Viability - Mesenchymal (AID 546);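 further: cells exposed to compound for 40 hours before reading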
Procedure, shortened: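 Human renal mesenchymal cells (glomerulus-derived), 1000 cells/well, 5 hr 37 °C pre-incubation; compound 40 hr, 37 °C; CellTiter-Glo, 20 min RT; luminescence; AC50 via Hill equation.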

[13] = Cellular Toxicity (caspase-3) HepG2 (AID 654);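 further: cells exposed to compound for 16 hours before reading; 0% = DMSO alone and 100% = caspase signal from 100 µM tamoxifen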
Procedure, shortened: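 Concentration-response AC50 values reflect caspase-3/7 induction in HepG2 cells after 16 hours of compound exposure, quantified by luminescence from liberated aminoluciferin and referenced to 100 uM tamoxifen as full stimulation.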

[14] = Cellular Toxicity (caspase-3) Jurkat (AID 655); settings: Jurkat caspase-3 activation, luminescence, DMSO = 0%, tamoxifen = 100%; at 92.2 µM (top of the series);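 further: cells exposed to compound for 16 h at 37 °C before reading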
Procedure, shortened: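 5000 Jurkat cells/well; compound 16 hr, 37 °C; Caspase-Glo 3/7 added, 20 min RT; luminescence read. Norm: DMSO = 0%, tamoxifen 100 uM = 100%. AC50, Hill model.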

[15] = Cellular Toxicity (caspase-3) HUV-EC-C (AID 656)
Procedure, shortened: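 qHTS; HUV-EC-C, 1000 cells/well; 5 hr settle, 16 hr cmpd, 37°C; Caspase-Glo 3/7, 20 min RT; luminescence. Norm: DMSO = 0%, tamoxifen 100 uM = 100%. Hill-fit AC50.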

[16] = Cellular Toxicity (caspase-3) SHSY5Y (AID 657)
Procedure, shortened: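 qHTS, SH-SY5Y, 1500 cells/well, 5 h pre-incubation 37 °C; compound 16 h 37 °C; Caspase-Glo 3/7 1 h RT; luminescence. Norm.: DMSO = 0, 10 uM staurosporine = 100%. Hill fit → AC50.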

[17] = Cellular Toxicity (caspase-3) BJ (AID 658);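 further: 0% = DMSO basal and 100% = 10 µM staurosporine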
Procedure, shortened: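 qHTS, BJ fibroblasts, 1000 cells/well; 5 hr preincubation, 16 hr compound, 37 °C; Caspase-Glo 3/7 reagent, 1 hr RT; luminescence. DMSO = 0%, 10 uM staurosporine = 100%. Hill-equation AC50.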

[18] = Cellular Toxicity (caspase-3) MRC-5 (AID 659);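 further: 0% = DMSO basal and 100% = 10 µM staurosporine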
Procedure, shortened: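 MRC-5 fibroblasts, 1500/well; 16 h cpd, 37 °C; Caspase-Glo 3/7, 1 h RT; lumi read. Norm: DMSO = 0%, 10 uM staurosporine = 100%. Hill-fit AC50 from qHTS conc-response.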

[19] = Cellular Toxicity (caspase-3) Mesangial (AID 660);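 further: combined caspase 3 and 7 activity read by Caspase-Glo luminescence; cells exposed to compound for 16 h before the caspase read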
Procedure, shortened: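 AC50 values come from Hill-equation fits of caspase 3/7 activation, measured as Caspase-Glo luminescence in human glomerular mesangial cells exposed to compound for 16 h at 37 °C; 100% set by 100 uM tamoxifen.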

[20] = Cellular Toxicity (caspase-3) SK-N-SH (AID 661);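 further: 0% = DMSO basal and 100% = 10 µM staurosporine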
Procedure, shortened: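 Apoptosis readout in SK-N-SH neuroblastoma: Caspase-Glo 3/7 luminescence following 16 hr treatment in complete culture medium. Normalization used DMSO and 10 uM staurosporine controls.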

[21] = Cellular Toxicity (caspase-3) H-4-II-E (AID 663);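 further: cells exposed to compound for 16 hr before readout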
Procedure, shortened: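 H-4-II-E rat hepatoma, 1500 cells/well, 5 hr settle at 37 °C; compound 16 hr, 37 °C, complete medium; Caspase-Glo 3/7, 20 min RT; luminescence. DMSO = 0%, 100 uM tamoxifen = 100%; Hill-equation AC50.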

[22] = Cellular Toxicity (caspase-3) Hek293 (AID 664);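 further: cells exposed to compound for 16 h at 37 °C before readout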
Procedure, shortened: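 Apoptosis readout: Caspase-Glo 3/7 signal in human HEK293 cells following 16-hour compound incubation. Responses scaled between DMSO baseline and 100 uM tamoxifen.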

Clc1cc(Cl)c(-c2cc(Cl)c(Cl)cc2Cl)cc1Cl
active: Potency [5] 24.3 µM | activity change, negative = cytotoxicity [7] -93.1%
inactive: Potency [1] > 92 µM | Potency [2] > 92 µM | Potency [3] > 92 µM | Potency [4] > 92 µM | Potency [6] > 92 µM | activity change, negative = cytotoxicity [8] -24.8% | Potency [9] | Potency [10] | activity change, negative = cytotoxicity [11] -5.09% [at 91.7 µM] | outcome [12] | outcome [13] | caspase-3 activation [14] 0.996% | outcome [15] | outcome [16] | outcome [17] | outcome [18] | outcome [19] | outcome [20] | outcome [21] | outcome [22]
